Data on 15 compounds can be found in PubChem BioAssay (NCATS).

SMILES strings stand for the structures. “And” between values parts separate entries of the source, which are not always exact repeats. Equal values may be shown once. Inconclusive results are not listed. Unmarked numbers belong to inactive results. The source made the active and inactive calls. Calls come from the whole dose curve; as a rule, active = well fitted curve in the direction sought with a large enough effect; inconclusive = small, poorly fitted or top-dose-only effect, or another doubt; inactive = no such curve, though single readings can be large; an effect the other way counts as inactive or inconclusive.

Test [1] addresses Cellular tumor antigen p53 (Homo sapiens) (UniProt P04637). Put plainly: Primary qHTS for small molecule compounds that upregulate eGFP-tagged delta133p53alpha (in N-terminal) cells. (AID 2060322).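 For activation: cells pre-induced with doxycycline then dosed without doxycycline; series mostly up to about 56 µM; 0% = DMSO vehicle and 100% = reference activator.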 Note: nearly all actives have a fitted effect of over 75% in size. Note: potency is the fitted concentration of half-maximal effect. The note with it: NCI-H358 eGFP-delta133p53alpha fluorescence, 24 h; activation: active compounds read high. The procedure, abridged:
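NCI-H358 cells pre-induced 24 h with 10 ng/ml doxycycline for eGFP-delta133p53alpha, plated dox-free and exposed 24 h at 37C to titrated compounds. Fixed, Hoechst-stained; gated GFP peak intensity by laser scanning cytometry, normalized to DMSO (0%) and 57.5 uM 5-azacytidine (100%).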

Test [2] concerns the target Aldehyde dehydrogenase, mitochondrial (Homo sapiens) (UniProt P05091). Put plainly: qHTS for Inhibitors of the Aldehyde Dehydrogenase Family (ALDH2) Primary screen (AID 2061308).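 Note: plate controls were vehicle for no effect and reference inhibitor for full effect; nearly all actives have a fitted effect of over 55% in size.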
The target in test [3] is Retinaldehyde dehydrogenase 3 (Homo sapiens) (UniProt P47895). The test is described as follows: qHTS for Inhibitors of the Aldehyde Dehydrogenase Family (ALDH1A3) Validation screen (AID 2061312). Note: % is set by controls: 0 for no effect and ±100 for the full control effect; nearly all actives have a fitted effect of over 45% in size.
For test [4] the target is unchanged. The test is described as follows: qHTS for Inhibitors of the Aldehyde Dehydrogenase Family (ALDH1A3) Primary screen (AID 2061315).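 Note: plate controls were DMSO vehicle for no effect and reference inhibitor for full effect.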
Test [5] is described as follows: BET inhibitor-based combinations targeting novel dependencies in MECOM-rearranged (r) AML: SET-2 cell line (AID 2202231).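 For viability: plate controls were DMSO treated cells for no effect and wells without cells for full effect.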 Note: nearly all actives have a fitted effect of over 35% in size. Note: potency is the fitted concentration of half-maximal effect. The note with it: SET-2 AML cells viability, CellTiter-Glo luminescence, 48 h; viability: active compounds read low, concentration not given here. An outline of the steps:
(§1)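 500 cells/well; 11-pt dose curve; 48 h, standard incubator; CellTiter-Glo luminescence after 15 min RT; DMSO/empty-well normalization; AUC plus Z-AUC (mean-centered within each line).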

The nature of test [6]: BET inhibitor-based combinations targeting novel dependencies in MECOM-rearranged (r) AML: OCI-AML3 cell line (AID 2202232). Note: nearly all actives have a fitted effect of over 35% in size. Note: potency is the fitted concentration of half-maximal effect. The note with it: Potency: OCI-AML3 viability. The procedure, abridged: as §1
Test [7] can be described thus: BET inhibitor-based combinations targeting novel dependencies in MECOM-rearranged (r) AML: MV-4-11 cell line (AID 2202233). Note: nearly all actives have a fitted effect of over 45% in size. Note: potency is the fitted concentration of half-maximal effect. The procedure, abridged:
(§2)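 Cells were plated at 500 per well and exposed to each drug across an 11-point dose range for 48 hr at standard incubator conditions. Viability was read by CellTiter-Glo luminescence, and activity was expressed as AUC and per-cell-line Z-transformed AUC.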

Test [8] in a line: BET inhibitor-based combinations targeting novel dependencies in MECOM-rearranged (r) AML: HNT-34 cell line (AID 2202234). Note: nearly all actives have a fitted effect of over 35% in size. Note: potency is the fitted concentration of half-maximal effect. An outline of the steps:
as §2

Test [9] can be described thus: BET inhibitor-based combinations targeting novel dependencies in MECOM-rearranged (r) AML: UCSD-AML1 cell line (AID 2202235). Note: nearly all actives have a fitted effect of over 40% in size. Note: potency is the fitted concentration of half-maximal effect. An outline of the steps: as §2
Test [10] in a line: BET inhibitor-based combinations targeting novel dependencies in MECOM-rearranged (r) AML: AML-191 cell line (AID 2202236; note: nearly all actives have a fitted effect of over 35% in size; note: potency is the fitted concentration of half-maximal effect). The procedure, abridged: as §1
A short description of test [11]: BET inhibitor-based combinations targeting novel dependencies in MECOM-rearranged (r) AML: AML-194 cell line (AID 2202237; note: nearly all actives have a fitted effect of over 40% in size; note: potency is the fitted concentration of half-maximal effect). The procedure, abridged:
as §1

Sequence of Cellular tumor antigen p53 (Homo sapiens) (P04637 whole entry, looked up): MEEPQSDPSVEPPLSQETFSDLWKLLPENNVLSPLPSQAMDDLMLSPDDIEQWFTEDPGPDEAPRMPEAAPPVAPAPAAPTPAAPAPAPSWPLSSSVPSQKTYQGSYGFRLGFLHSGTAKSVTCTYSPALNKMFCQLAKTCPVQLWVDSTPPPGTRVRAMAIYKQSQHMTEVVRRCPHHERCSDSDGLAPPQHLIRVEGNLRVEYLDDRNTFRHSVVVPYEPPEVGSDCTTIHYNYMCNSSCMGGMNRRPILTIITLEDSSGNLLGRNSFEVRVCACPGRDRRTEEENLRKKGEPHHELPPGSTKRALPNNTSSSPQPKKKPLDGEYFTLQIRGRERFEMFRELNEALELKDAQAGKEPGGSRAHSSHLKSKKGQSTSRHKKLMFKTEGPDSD

`O=C(Nc1ncc(-c2cc(C(F)F)nn2-c2c(Cl)cccc2Cl)s1)C1CC1`: in [1], the activation is 7.16%. In addition, the Potency entry in test [2], in test [3] and in test [4] was “inactive” in each case. The Potency is 1.05 µM (active) in test [5]; 0.833 µM (active) in test [6]; 1.05 µM (active) in test [7]; 0.742 µM (active) in [8]; 0.833 µM (active) in test [9]; 0.934 µM (active) in test [10]. The Potency in test [11] was 0.742 µM (active).
Take `C#CC[C@H](c1nc2cc(Cl)ccc2c(=O)n1Nc1ccccc1)N(CCCN)C(=O)c1cccc(Cl)c1F`: the Potency in test [1] was 4.78 µM (active); in test [5], 10.5 µM (active); in test [6], 0.59 µM (active); in test [7], 1.05 µM (active); in test [8], 0.372 µM (active); in test [9], 1.05 µM (active). In addition, the Potency in [10] and in test [11] was 3.32 µM (active) in each case. The Potency result in [2], in [3] and in test [4] was “inactive” in each case.
Turning to `CC(C)c1cc(C(=O)N2Cc3ccc(CN4CCN(C)CC4)cc3C2)c(O)cc1O`, the activation in test [1] is -13.4%. Besides, the Potency result in test [2], in test [3] and in [4] was “inactive” in each case. The Potency is 0.263 µM (active) in test [5]; 0.296 µM (active) in test [6]; 0.0742 µM (active) in test [7]; 0.209 µM (active) in test [8]; 0.263 µM (active) in test [9].
Take `Fc1ccc(CNc2ncnc3ccc(F)cc23)cc1`: the activation in test [1] is -0.393% and 5.25%. The Potency entry in [2], in [3], in test [4], in test [9] and in test [11] was “inactive” in each case. In addition, the Potency in test [5] was 2.63 µM (active); in test [6], 4.17 µM (active); in test [7], 5.9 µM (active); in test [8], 16.6 µM (active).
With `Cc1cc2c(s1)Nc1ccccc1N=C2N1CCN(C)CC1`, in test [1], the activation was -5.86% and 20.9% and -11.5%. Also, the Potency result in [2], in test [3], in test [4], in [6], in [7] and in [8] was “inactive” throughout. Also, the Potency entry in test [9], in test [10] and in test [11] was “inactive” each time. Moreover, the viability in test [5] was 111%.
As to `COc1cc2c(cc1-c1c(C)noc1C)ncc1[nH]c(=O)n([C@H](C)c3ccccn3)c12`, the activation in test [1] is 5.5% and 9.55% and -13.4%. Moreover, the Potency entry in [2], in test [3] and in test [4] was “inactive” in each case. Further, the Potency in test [5] was 1.32 µM (active); in test [6] it was 0.468 µM (active); in test [7], 0.417 µM (active).
As to `Cc1noc2c1-c1ccccc1C(c1ccc(Cl)cc1)=N[C@H]2CC(N)=O`, in [1], the activation is 32.4%. In addition, the Potency result in test [2], in test [3] and in [4] was “inactive” throughout. Also, the Potency in test [5] is 2.35 µM (active); in [6], 1.32 µM (active); in test [7], 0.525 µM (active); in test [8], 1.48 µM (active).
On to `CC[C@@H](C)Nc1cc(C(=O)NC2CC3CC[C@@H](C2)N3c2ccc(C(=O)C3CC3)cn2)c(C)cc1C(N)=O` (some centres undefined), for which the activation in test [1] is 20.5%. The Potency entry in test [2], in [3] and in test [4] was “inactive” each time. Further, the Potency in test [5] was 0.132 µM (active); in [6], 0.0661 µM (active); in test [7], 0.0417 µM (active); in test [8] it was 0.105 µM (active); in test [9], 0.132 µM (active); in test [10], 0.118 µM (active). Further, the Potency in test [11] is 0.105 µM (active).
With `Cc1nnc(C(C)C)n1C1CC2CCC(C1)N2CCC(NC(=O)C1CCC(F)(F)CC1)c1ccccc1` (centres undefined), in [1], the activation is -3.82%. The Potency result in test [2], in test [3], in test [4], in test [6], in test [7] and in test [8] was “inactive” throughout. Moreover, the Potency result in [9], in test [10] and in test [11] was “inactive” each time. Besides, the viability in test [5] was 109%.
Take `C[C@@]1(c2cc(-c3cncnc3)c(F)cc2F)CCSC(N)=N1`: in [1], the activation was 19.2% and -1.91%. In addition, the Potency result in [2], in [3], in test [4], in [6], in test [7] and in [8] was “inactive” in each case. Further, the Potency entry in test [9], in [10] and in test [11] was “inactive” in each case. The viability in test [5] is 111%.
Take `CC(C)(OCc1nn(Cc2ccccc2)c2ccccc12)C(=O)O`: the activation in test [1] was -10.7% and 1.91%. Also, the Potency entry in test [2], in [3], in test [4], in [6], in test [7] and in [8] was “inactive” throughout. For the same compound, the Potency entry in test [9], in [10] and in test [11] was “inactive” throughout. In addition, the viability in [5] was 104%.
With `CC(=O)Nc1ccc([C@H](C)C(=O)Nc2ncc(C(C)C)s2)cc1`, the Potency in [1] was 3.06 µM (active) and 2.69 µM (active); in test [5] it was 3.32 µM (active); in test [6], 7.42 µM (active); in [7], 5.25 µM (active); in test [8], 3.32 µM (active); in test [9] it was 3.32 µM (active). Moreover, the figures for the Potency in test [10] and in test [11] were 1.86 µM (active) and 2.95 µM (active), respectively. The Potency entry in [2], in [3] and in test [4] was “inactive” throughout.
Turning to `CC(C)N(C[C@H]1O[C@@H](n2cnc3c(N)ncnc32)[C@H](O)[C@@H]1O)C1CC(CCc2nc3ccc(C(C)(C)C)cc3[nH]2)C1` (some centres undefined), the activation in [1] is 15.8% and 10%. For the same compound, the Potency entry in [2], in test [3], in [4], in [6], in [8] and in [9] was “inactive” in each case. In addition, the Potency entry in test [10] and in test [11] was “inactive” in each case. In addition, the viability in test [5] is 125%. The Potency in test [7] was 6.61 µM (active).
In the case of `Cc1[nH]c(/C=C2\C(=O)Nc3ccc(S(=O)(=O)N(C)c4cccc(Cl)c4)cc32)c(C)c1C(=O)N1CCN(C)CC1`, in test [1], the activation is -19.1%. For the same compound, the Potency result in test [2], in [3] and in test [4] was “inactive” throughout. The Potency in test [5] was 20.9 µM (active); in [6], 10.5 µM (active); in [7] it was 4.68 µM (active); in test [8] it was 16.6 µM (active); in [10] it was 7.42 µM (active); in [11], 7.42 µM (active).
Take `CC[C@@]1(O)C(=O)OCc2c1cc1n(c2=O)Cc2cc3cc(O)ccc3nc2-1`: the Potency was 1.51 µM (active) and 19.3 µM (active) in [1]; 0.0332 µM (active) in test [5]; 0.0148 µM (active) in test [6]; 0.0066 µM (active) in [7]; 0.0074 µM (active) in test [8]; 0.0132 µM (active) in [9]. Moreover, the Potency in test [10] was 0.0132 µM (active); in [11] it was 0.0209 µM (active). Moreover, the Potency result in [2], in [3] and in test [4] was “inactive” throughout.
